Experimental data: PubChem BioAssay (NCI)
Where “and” joins values, the source holds several entries; their conditions need not be identical. Equal entries are not always repeated. The panel holds about 79,000 compounds, 15% with a hit somewhere; the sample as a whole holds those more often. Calls of active or inactive are those of the source. Cut-off read from the data, not from the text of the source: active = growth inhibition above about 70%; inactive = the rest.

Assay: NCI Yeast Anticancer Drug Screen. Data for the bub3 strain (AID 167)
Details: S. cerevisiae bub3 mutant strain, at 50.0 µM, stronger effect = higher value
In short: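 Readout: yeast growth inhibition, expressed relative to vehicle-only wells. The test organism is a mutant strain from a panel with lesions in DNA repair or checkpoint genes.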

SMILES	growth inhibition
CC1(C)[C@@H]2CC[C@@]1(C)CN(CCC[N+](C)(C)C)C2	-19.4% (inactive)
CCC1(O)CC(O)c2c(O)c3c(c(O)c2C1C(=O)OC)C(=O)c1cccc(O)c1C3=O (configuration not stated)	14.5% (inactive)
COC(=O)C1C2CCCN2OC1(C)CO (configuration not stated)	12.9% (inactive)
CCC[CH2][Sn]([Br])([CH2]CCC)[CH2]CCC	89.4% (active)
Cc1ccc2ccccc2c1	2.4% (inactive)
CN1CN(c2ccccc2)C2(CCN(CC(C)(c3ccc(F)cc3)C3OCCCO3)CC2)C1=O (configuration not stated)	-27.1% (inactive)
C[P+](C)(C)C	12% (inactive) and -17.4% (inactive)
C/C=C/C1(CCCC)C(=O)NC(=O)NC1=O	-2.6% (inactive)
CCOC(=O)C(Cc1ccc(N(CCCl)CCCl)cc1)NC(=O)C(N)CO (configuration not stated)	12.3% (inactive)
CC(COC(=O)NCc1ccccc1)OC(N)=O (configuration not stated)	1.15% (inactive)
CS/C([S-])=N/N=C(C)C.CS/C([S-])=N/N=C(C)C.[Pt+2]	-0.8% (inactive)
O=c1[nH]cc(N=Cc2ccccc2Cl)c(=O)[nH]1.[Cl][Pt][Cl]	1.55% (inactive)
[Mn+3].[O-][Cl+3]([O-])([O-])O.[O-]c1ccccc1C=NCCN1CC1.[O-]c1ccccc1C=NCCN1CC1	98.8% (active)
CN1C[C@H]2[C@@H](C1=O)[C@H](c1ccccc1)ON2C	5.85% (inactive)
O=C(O)COc1nc(Cl)c(Cl)cc1Cl	15.6% (inactive)
CCCCOc1ccc([As](=O)(O)O)cc1	16.1% (inactive)
CC1=CC(=O)NP(=O)(Oc2ccc(C)cc2)N1 (configuration not stated)	-25.3% (inactive)
